The nature of test [1]: CCTE_Simmons_MITO_basal_resp_rate: CCTE's HepG2 Seahorse XF Respirometric Screening Assay at Basal Respiratory State, Simmons Lab (AID 2284001). The settings on record: actives raise or lower the signal. The method, boiled down: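 Basal-phase OCR of HepG2 cells on a Seahorse XF96, analysed by bidirectional fit relative to DMSO vehicle; chemicals at 7 concentrations, 125 nM–100 uM final; three biological replicates; fenpyroximate and 2,4-dinitrophenol positive controls.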

Test [2] can be described thus: CCTE_Simmons_MITO_max_resp_rate: CCTE's HepG2 Seahorse XF Respirometric Screening Assay at Maximal Respiratory State [uncoupled], Simmons Lab (AID 2284002). The settings on record: actives raise or lower the signal. In short, it runs like this: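 HepG2 oxygen consumption measured on Seahorse XF after FCCP uncoupling, following test compound injection; 7 concentrations from 125 nM to 100 uM final. Readings every 6 min over 72 min, three biological replicates; bidirectional fit versus DMSO.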

Test [3] in a line: CCTE_Simmons_MITO_inhib_resp_rate: CCTE's HepG2 Seahorse XF Respirometric Screening Assay at Inhibited Respiratory State [full ETC block], Simmons Lab (AID 2284006). As to conditions: actives raise or lower the signal. In short, it runs like this: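 Test chemicals at seven final concentrations (125 nM–100 uM) in three biological replicates, with DMSO as vehicle. HepG2 oxygen consumption was then tracked on a Seahorse XF96 for 72 min through FCCP and rotenone/antimycin A phases, with the inhibited-phase rate as the endpoint.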

The nature of test [4]: CCTE_Simmons_MITO_viability: CellTiter-Glo Viability Assessment for CCTE's HepG2 Seahorse XF Respirometric Screening Assay [post-hoc], Simmons Lab (AID 2284007; active = hit-call score of the fitted dose curve at least 0.9, where 1 is the maximum;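 as to AC50: cells exposed to chemical for 90 min before the ATP read; actives lower ATP signal relative to DMSO baseline meaning reduced viability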). The method, boiled down: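 Post-hoc viability check on the HepG2 respirometry plates: luciferase-based ATP signal measured once, after 90 min compound exposure spanning 125 nM–100 uM final. Activity was referenced to DMSO as baseline.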
(Cellular ATP, detected with luciferase, serves as a proxy for viable cell number.)

A short description of test [5]: CCTE_Shafer_MEA_acute_spike_number: CCTE's Neural Acute Assay for Total Number of Spikes, Shafer Lab (AID 2284008).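 As to AC50: curve fitted for decrease in spike count so AC50 reflects inhibitors.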 In short, it runs like this: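 Rat primary cortical neurons on 48-well MEA plates, DIV 13 or 15, at 37 C. 40 min baseline then 40 min with compound (0.03-40 uM); spikes detected at 8x rms noise, expressed as percent change from baseline.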
The nature of test [6]: CCTE_Shafer_MEA_acute_firing_rate_mean: CCTE's Neural Acute Assay for Mean Firing Rate, Shafer Lab (AID 2284009).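 Also: analyzed for loss of signal so actives lower firing rate relative to DMSO.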 In short, it runs like this: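 Rat cortical neuron cultures matured to DIV 13 or 15, equilibrated 20 min at 37 C, then recorded 40 min for baseline. Compound (0.03-40 uM) added and a further 40 min recorded; percent change in mean firing rate calculated per well.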

A short description of test [7]: CCTE_Harrill_HTTr_Viability_MCF7: CCTE's 6-hour Cell Viability Assessment for the High-Throughput Transcriptomics (HTTr) Platform, in MCF-7 cells cultured in DMEM + 10% fetal bovine serum, Harrill Lab (AID 2284010). The method, boiled down:
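Eight-point concentration series, six-hour exposure. Propidium iodide exclusion imaged to assess membrane integrity as a cytotoxicity readout; bidirectional fitting was done with DMSO as negative control and activity baseline.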

Test [8] addresses Nucleoli Translocation, AR (gene 367) (UniProt P10275). The experiment in a line: UPITT_HCI_U2OS_AR_TIF2_Nucleoli_Agonist: University of Pittsburgh U2OS Androgen Receptor-Transcriptional Intermediary Factor 2 (AR-TIF2) Agonism High Content Imaging Assay for Nucleoli Translocation (AID 2283998; active = hit-call score of the fitted dose curve at least 0.9, where 1 is the maximum). The method, boiled down: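 U2OS cells expressing RFP-tagged human AR and GFP-tagged TIF2; red fluorescence in nucleoli quantified by high-content imaging. Primary screen at 20 uM final (0.2% DMSO); concentration-response 0.195–50 uM (0.5% DMSO), fitted upward versus DMSO.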

In test [9] the target is Ratio of Nucleoli Translocation and Cytoplasm, AR (gene 367) (UniProt P10275). Nature of the test: UPITT_HCI_U2OS_AR_TIF2_Nucleoli_Cytoplasm_Ratio_Antagonist: University of Pittsburgh U2OS Androgen Receptor-Transcriptional Intermediary Factor 2 (AR-TIF2) Antagonism High Content Imaging Assay for Ratio of Nucleoli Translocation and Cytoplasm (AID 2283999; active = hit-call score of the fitted dose curve at least 0.9, where 1 is the maximum;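 also: antagonists lower the DHT-driven ratio of nucleolar to cytoplasmic red signal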). In short, it runs like this: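 This antagonist-mode endpoint tracks AR-RFP localisation, the nucleolus-to-cytoplasm intensity ratio, in TIF2-GFP-coexpressing U2OS cells. DMSO stays at or below 0.5%; testing spans 20 uM single-dose and 0.195–50 uM series, with DHT setting the activity baseline.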

Experimental findings from PubChem BioAssay (EPA / NIEHS) are described below.

Structures are written as SMILES. Results filed as inconclusive are left out. Activity calls are given as the source filed them. The calls were made as follows, unless noted: active = hit-call score of the fitted dose curve at least 0.9, where 1 is the maximum; inactive = score below 0.9.

Sequence of Nucleoli Translocation, AR (gene 367) (P10275 whole entry, looked up): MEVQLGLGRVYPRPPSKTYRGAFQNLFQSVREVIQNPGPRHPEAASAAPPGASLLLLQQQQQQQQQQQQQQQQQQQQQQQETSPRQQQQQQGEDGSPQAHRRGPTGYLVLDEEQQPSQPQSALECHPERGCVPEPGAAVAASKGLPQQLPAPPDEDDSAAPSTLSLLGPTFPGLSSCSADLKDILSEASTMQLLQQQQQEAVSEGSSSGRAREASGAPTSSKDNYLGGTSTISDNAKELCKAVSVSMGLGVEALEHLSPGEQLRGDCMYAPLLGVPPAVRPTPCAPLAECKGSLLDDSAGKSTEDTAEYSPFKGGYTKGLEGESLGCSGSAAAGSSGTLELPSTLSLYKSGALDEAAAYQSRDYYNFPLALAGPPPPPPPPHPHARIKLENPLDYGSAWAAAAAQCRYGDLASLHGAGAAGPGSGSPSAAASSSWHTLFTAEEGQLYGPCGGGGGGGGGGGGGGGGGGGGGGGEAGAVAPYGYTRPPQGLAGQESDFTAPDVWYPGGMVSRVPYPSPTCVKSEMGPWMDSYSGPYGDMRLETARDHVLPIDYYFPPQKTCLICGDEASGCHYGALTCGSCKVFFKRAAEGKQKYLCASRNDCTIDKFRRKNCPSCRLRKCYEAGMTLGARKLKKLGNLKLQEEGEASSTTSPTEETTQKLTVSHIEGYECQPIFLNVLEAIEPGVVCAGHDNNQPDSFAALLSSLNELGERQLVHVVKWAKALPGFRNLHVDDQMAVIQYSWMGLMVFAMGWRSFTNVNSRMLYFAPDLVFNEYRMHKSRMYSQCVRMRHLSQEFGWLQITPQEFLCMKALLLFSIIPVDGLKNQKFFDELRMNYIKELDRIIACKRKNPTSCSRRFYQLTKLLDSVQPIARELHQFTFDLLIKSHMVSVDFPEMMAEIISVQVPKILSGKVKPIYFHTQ
Sequence of Ratio of Nucleoli Translocation and Cytoplasm, AR (gene 367) (P10275 whole entry, looked up): as above

For orientation: AC50 means the concentration at which the activity in the assay is half-maximal. On to `CCCCNC(=O)OCC#CI`, for which the half-maximal activity concentration (AC50) in [1] is 14.3 µM (active); in [2] it was 91.7 µM (active); in test [5] it was 10.2 µM (active); in test [6] it was 10.2 µM (active). The result in test [3], in test [4] and in test [7] was inactive.

With `CCc1nn(C)c(C(=O)NCc2ccc(C(C)(C)C)cc2)c1Cl`, the AC50 in test [1] was 0.928 µM (active); in test [2], 0.496 µM (active); in test [4], 0.217 µM (active). Further, the compound was classed as inactive in [3] and in test [7].

Take `CN(C)C(=S)SSC(=S)N(C)C`: the outcome in test [8] and in test [7] was inactive. Besides, the half-maximal activity concentration (AC50) in test [9] is 9.92 µM (active).

Consider `C#CCOS(=O)OC1CCCCC1Oc1ccc(C(C)(C)C)cc1` (stereo not drawn), for which the AC50 was 15.5 µM (active) in test [1], 11.3 µM (active) in test [2], 9.46 µM (active) in test [5] and 9.48 µM (active) in test [6]. In addition, the call in [3] and in test [7] was inactive.

With `COc1ccc(C(c2ccc(OC)cc2)C(Cl)(Cl)Cl)cc1`, the outcome in test [5], in [6] and in [7] was inactive.

As for `Oc1ccccc1-c1ccccc1`, the compound was classed as inactive in [1], in [2], in test [3] and in test [7].

In the case of `CCNc1nc(Cl)nc(NC(C)C)n1`, the outcome in test [5], in [6] and in test [7] was inactive.

Regarding `CC(Oc1ccc(Cl)cc1Cl)C(=O)O` (stereo not drawn), the outcome in test [5], in test [6] and in test [7] was inactive.

On to `CC1=C(C(=O)Nc2ccccc2)SCCO1`, for which the compound was called inactive in test [2], in test [3] and in [7].

Regarding `CNC(=O)ON=CC(C)(C)SC`, the compound was classed as inactive in [5], in test [6] and in test [7].

For the compound `Cc1c(F)c(F)c(COC(=O)C2C(/C=C(\Cl)C(F)(F)F)C2(C)C)c(F)c1F` (stereo not drawn), the AC50 was 0.567 µM (active) in [5] and 0.581 µM (active) in test [6]. The result in test [7] was inactive.

Take `CCCCC(CC)COC(=O)c1ccccc1C(=O)OCC(CC)CCCC` (stereo not drawn): the outcome in [7] was inactive.

Turning to `COC(=O)C(C)Oc1ccc(Oc2ccc(Cl)cc2Cl)cc1` (stereo not drawn), the compound was called inactive in [5], in [6] and in [7].

In the case of `C=CC1(C)OC(=O)N(c2cc(Cl)cc(Cl)c2)C1=O` (stereo not drawn), the outcome in test [7] was inactive.
